This is a sample that favours compounds with a hit; in the whole collection about 21% have one here.
AMA1-RON2 inh: AMA1-RON2 (P. falciparum) interaction inhibition; AlphaScreen AMA1-biotinylated RON2 peptide binding; Potency, µM (series often up to 58.2 µM), for inactives: at the highest dose activity change, negative = inhibition, most hits filed as inhibitors; hit rate 0.2% among 360,000;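 note: potency is the fitted concentration of half-maximal effect; 0% = vehicle wells and -100% = peptide control; nearly all actives have a fitted effect of over 45% in size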
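AMA1 (3D7) with his tag at 25 nM final met compounds first, then biotinylated RON2 peptide at 25 nM; detection used donor plus acceptor beads, 10 µg/mL apiece, read by AlphaScreen after 30 min at room temperature.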
Pf growth 96h: P. falciparum growth inhibition at 96 hours; P. falciparum luciferase reporter growth, 96 h; Potency, µM (titrated, usually from 28.7 µM), for inactives: at the top dose activity change, negative = inhibition, hits mostly inhibitors; hit rate 6.9% among 320,000; AID 504834; note: potency is the fitted concentration of half-maximal effect; % is set by controls: 0 for no effect and ±100 for the full control effect
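Infected RBCs, 2% Hct / 0.05% parasitemia final; luciferase-reporter P. falciparum; cpd 96 h, 37 C, 5% CO2; luciferase detection reagent; luminescence.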
HCV inh: blocks hepatitis C virus; Huh7.5.1 HCVcc-Cre infection, luciferase reporter, 44 h; Potency, µM (top dose mostly 41.8 µM), without a hit: at the highest dose activity change, negative = inhibition, most hits filed as inhibitors; hit rate 3.4% among 340,000; AID 651820; note: potency is the fitted concentration of half-maximal effect; % is set by controls: 0 for no effect and ±100 for the full control effect
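Compounds are dispensed onto cells plated 4 h earlier at 1,000 per well, with HCVcc-Cre virus (about 0.5 moi) added next. Following 44 h of culture, luminescent signal is measured for 15 sec after 15 min with substrate at room temperature.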
Shiga inhibitor: Shiga toxin inhibition | AID 2315 | inhibition, % at 38.7 µM | hit rate 9.2% among 290,000 | Vero cells, Shiga toxin protein synthesis inhibition reporter; in the data active = inhibition mostly above about 28%, no sharp cut-off; inactive = mostly below about 43%; note: 0% is about no effect
CHX counter: counter-screen for Shiga toxin inhibitors: cycloheximide protein synthesis inhibition | hit rate 12% among 300,000 | cell reporter, cycloheximide protein synthesis inhibition counterscreen | max response, %; in the data active = max response mostly above about 13%, no sharp cut-off; inactive = mostly below about 14%; note: read at 38.3 µM for the half of the compounds with a filed dose; 0% is about no effect
Pf growth 48h: P. falciparum growth inhibition at 48 hours (one generation) | P. falciparum luciferase growth in erythrocytes, 48 h | Potency, µM (doses to about 28.7 µM), for inactives: top-dose activity change, negative = inhibition, most hits filed as inhibitors | hit rate 5.9% among 310,000 | AID 504832; note: potency is the fitted concentration of half-maximal effect; % is set by controls: 0 for no effect and ±100 for the full control effect
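Here the parasites carry a stable luciferase gene and grow inside erythrocytes in Albumax-based RPMI medium with compound for one erythrocytic cycle. Activity is scored as loss of luminescent signal.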
The depositor's hits bear a star; ? = inconclusive; nt = no result shown; [ ] = dose if it differs, or a comment. Unless noted, calls come from the whole dose curve; as a rule, active = well fitted curve in the direction sought with a large enough effect; inconclusive = small, poorly fitted or top-dose-only effect, or another doubt; inactive = no such curve, though single readings can be large; an effect the other way counts as inactive or inconclusive.

SMILES	AMA1-RON2 inh	Pf growth 96h	HCV inh	Shiga inhibitor	CHX counter	Pf growth 48h
CNc1ccccc(-c2ccc3ccccc3n2)c1=O	-23%	431%	16%	52*	59*	278%
CC(C)(C)CC(C)(C)c1ccc(O)c(CN2CCN(CCC#N)CC2)c1	-13%	nt	1%	-11	-4	1.7µM*
CN1C[C@@H]2[C@@H]3C(=O)N(Cc4ccccc4)C(=O)[C@@H]3[C@](C)(C1=O)N2C(=O)c1ccccc1	-2%	nt	9%	nt	nt	nt
Cc1ccc(-c2cc(C(=O)NCCCn3ccnc3)c3cc(Br)ccc3n2)o1	-6%	?	-12%	-3	-1	9.3µM*
CCC(=O)N(Cc1cc2ccc(C)cc2[nH]c1=O)c1ccccc1OC	-17%	?	-6%	-1	-2	?
COc1cc(/C=N/NC(=O)c2cccc(NC(=O)c3ccccc3)c2)ccc1O	11%	13%	14%	33*	13	-10%
COc1ccc(Cl)cc1NC(=O)CN1CCN(Cc2ccccc2)CC1	-21%	199%	-12%	nt	-1	-28%
COc1ccccc1-c1nn(-c2ccccc2)cc1C(=O)N1CCc2ccccc2C1	-8%	3.7µM*	?	nt	nt	?
Cc1ccc(N/N=C(\Cc2nc3ccccc3[nH]2)c2ccccc2)cc1	25%	?	?	48*	35*	9.3µM*
CCOC(=O)c1c(-c2cccs2)csc1NC(=O)C(C)(C)C	11%	nt	?	-14	6	13µM*
COC(=O)[C@H](c1ccccc1Cl)N1CCc2sccc2C1	8%	8.3µM*	-50%	5	-2	12µM*
CCCOc1ccc(C(=O)NNC(=S)NC(=O)c2cc(-c3ccc(Cl)cc3)nc3ccccc23)cc1	170%	8%	16µM*	-33	1	?
CCOc1ccccc1C(=O)Nc1cccc(-c2ccc(N3CCOCC3)nn2)c1	-16%	9.3µM*	?	nt	nt	?
CCCCn1c(SCc2nnc(-c3ccccc3)o2)nc2c1c(=O)n(C)c(=O)n2C	-3%	-6%	nt	42	24*	?
Clc1ccc2nc(COc3ccccc3)[nH]c2c1	1%	-4%	5%	nt	34*	69%
Cc1ccsc1/C=N/NC(=O)c1ccc(Cn2cc(Br)cn2)o1	31%	?	-1%	37	13	?
O=C(c1cc(-c2cccs2)on1)N1CCCc2ccccc21	5%	17%	3%	73*	39*	2%
Cc1c(C)c2c(OCC(=O)Nc3ccc(CCO)cc3)cc3c(c2oc1=O)CCC(C)(C)O3	-1%	13µM*	?	8	-3	8.3µM*
Cc1ccc(NC(=O)n2ccc(-c3ccc(-n4ccnc4)cc3)n2)cc1	14%	136%	6%	85*	40*	161%
CCC1CCCCN1Cc1nc2c(c(=O)n(C)c(=O)n2C)n1CCCc1ccccc1 (stereo unspecified)	0%	?	6%	-13	-4	?
CCCCCCC(=O)Nc1ccc(Cl)cn1	22%	nt	8%	100*	32*	59%
CCOC(=O)C/C(C)=N/NC(=O)c1cccs1	59%	170%	9%	71*	22*	99%
S=c1nc(Cc2ccc(Cl)cc2)[nH]c2ccccc12	102%	?	2%	-8	13*	?
COC(=O)c1ccc(C(=O)N2CCCC(C)(C(=O)NS(=O)(=O)C3CC3)C2)cc1 (stereo unspecified)	-4%	nt	nt	nt	nt	nt
COc1ccc(C(C)(C)C)cc1NC(=O)c1cccc(S(=O)(=O)N2CCN(C(C)=O)CC2)c1	14%	?	-23%	-5	-6	?
SMILES	AMA1-RON2 inh	Pf growth 96h	HCV inh	Shiga inhibitor	CHX counter	Pf growth 48h
Cc1cccc(NC(=O)C2CCN(S(=O)(=O)c3cccs3)CC2)c1	16%	-26%	8%	10	7	nt
O=C(/C=C/c1cccc(F)c1)N1CCc2ccccc21	-8%	0%	2%	102*	65*	223%
Brc1cccc(-c2nc3ccc(Br)cn3c2Cc2ccccc2)c1	-1%	nt	nt	nt	nt	nt
C=C1SC(=Nc2ccccc2Cl)N(C(=O)c2sc3ccccc3c2Cl)C12CCCCC2	nt	?	nt	43	25*	5.9µM*
CCOc1ccc(-n2c(SCC(N)=O)nc3sc4c(c3c2=O)CCN(C)C4)cc1	-9%	0.66µM*	12%	-6	-1	1.5µM*
COC(=O)Nc1ccc(SCC(=O)c2cccc([N+](=O)[O-])c2)cc1	-14%	19%	-11%	5	12	25%
Cc1noc2ncnc(Oc3cc(Cl)ccc3Cl)c12	2%	13µM*	13µM*	3	8	?
CC(C)CCC1(C)NC(=O)N(CC(=O)Nc2ccc3c(c2)OCCO3)C1=O (stereo unspecified)	-4%	nt	-12%	nt	nt	nt
CCOC(=O)c1cnn(-c2nc(SC)nc3sc4c(c23)CCCC4)c1N	-3%	nt	-19%	-16	-1	?
CCCOc1ccc(OCCn2nc(C(=O)O)c3ccccc3c2=O)cc1	-12%	-18%	16%	17	-2	-11%
O=S1(=O)C2CC3CCC2(CN1Cc1cccc(F)c1)O3 (stereo unspecified)	nt	nt	nt	1	-3	nt
O=C(O)CCCN1C(=O)/C(=C\C(Cl)=C\c2ccccc2)SC1=S	-9%	?	?	-6	0	9.3µM*
Cc1ccc2nc(-c3cc(-c4ccccc4)no3)cn2c1	-12%	251%	-2%	114*	49*	163%
COc1cccc2sc(=NC(=O)CS(=O)(=O)c3ccc(Cl)cc3)n(C)c12	1%	?	?	nt	nt	?
O=C(/C=C/c1cccc(F)c1)OCC(=O)N1CCCc2ccccc21	3%	13%	4%	nt	nt	10%
CCn1c(SCC(=O)N2CC(C)OC(C)C2)nc2c([nH]c3ccccc32)c1=O (stereo unspecified)	-9%	?	-11%	3	7	6.6µM*
COc1cc(OC)c2c(-c3ccccc3)cc(=O)oc2c1C(CCN1CCOCC1)c1ccc(N(C)C)cc1 (stereo unspecified)	28µM*	nt	?	4	12	nt
CCOc1ccc(N2CC(C(=O)NC3CCSC3=O)CC2=O)cc1 (stereo unspecified)	-10%	23%	5%	-16	-3	18%
CCn1cc(C(=O)NCCCN2CCCC(C)C2)c(=O)c2cc(S(=O)(=O)N3CCc4ccccc4C3)ccc21 (stereo unspecified)	-19%	?	11µM*	-34	-14	?
CC(=O)Nc1c(-c2ccccc2)c2cc(Br)ccc2[nH]c1=O	-3%	?	2%	-18	1	0%
CC1=C(C(=O)N(C)C)CC(CC(=O)NCCN2CCOCC2)C(=O)N1CCCN1CCCC1=O (stereo unspecified)	8%	nt	nt	nt	nt	nt
Cc1oc(-c2ccccc2Cl)nc1CN(C)C(C)c1ccon1 (stereo unspecified)	-4%	?	-3%	36	7	2%
CN1CCN(C(=O)c2ccccc2NC(=O)c2ccccc2)CC1	0%	?	10%	-7	-1	-8%
Cc1cccc(NC(=O)C(Cc2ccccc2)c2nn[nH]n2)c1C (stereo unspecified)	-6%	8.3µM*	18%	nt	6	?
Cc1cccc(C(=O)Nc2ccc(C(=O)c3ccccc3)cc2)c1	-16%	nt	?	nt	nt	nt
O=C(c1cccnc1)N1CCN(S(=O)(=O)c2ccc(Cl)cc2)CC1	-12%	4.1µM*	-1%	-3	-3	-21%

Source: PubChem
